Only some compounds are listed: those with a hit (about 3.6% of all), similar ones and a draw of the others.
B2AR arrestin ag: qHTS assay of beta-arrestin-biased ligands of beta2-adrenergic receptor: NCGC Sytravon Library Screen; Beta-2 adrenergic receptor (Homo sapiens), P07550; HTLA Tango cells, beta-arrestin recruitment, luciferase luminescence, 18 h; Potency, µM (top dose mostly 46.1 µM), hits mostly activators; 44,000 tested, under 10 active;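 note: potency is the fitted concentration of half-maximal effect; 0% = DMSO and full agonism = EC100 isoproterenol or metaproterenol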
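Tango cells (recombinant beta2-AR, beta-arrestin, tTA-driven luciferase), 1500/well in DMEM 1% FBS, treated 18 h at 37 °C with compounds up to 46 µM; luciferin mix added, luminescence read after 15 min; %activity curves fitted and curve-classed.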
GALK inhibitor: qHTS Assay for Inhibitors of Human Galactokinase (GALK): NCGC Sytravon Library Screen | AID 1347072, 2019 | 44,000 tested, under 10 active | recombinant GALK, Kinase-Glo ATP luminescence, 1 h | Potency, µM (top dose mostly 57.5 µM), for inactives: at the highest dose activity, negative = inhibition, most hits filed as inhibitors | P51570;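 note: plate controls were full GALK reaction for no effect and reaction lacking GALK for full effect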
Target sequence (P51570 whole entry, looked up): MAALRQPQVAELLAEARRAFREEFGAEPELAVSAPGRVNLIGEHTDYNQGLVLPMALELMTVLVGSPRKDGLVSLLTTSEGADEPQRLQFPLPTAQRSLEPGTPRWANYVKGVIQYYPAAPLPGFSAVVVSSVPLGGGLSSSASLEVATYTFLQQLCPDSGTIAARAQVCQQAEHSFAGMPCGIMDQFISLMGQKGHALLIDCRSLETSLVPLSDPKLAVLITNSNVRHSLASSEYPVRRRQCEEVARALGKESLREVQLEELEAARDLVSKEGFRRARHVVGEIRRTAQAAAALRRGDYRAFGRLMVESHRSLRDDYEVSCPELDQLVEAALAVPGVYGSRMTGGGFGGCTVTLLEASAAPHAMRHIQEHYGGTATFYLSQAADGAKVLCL
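5 nM GALK with 35 µM ATP and 100 µM galactose in HEPES pH 8.0, MgCl2, NaCl, DTT, BSA; 1 h RT reaction, remaining ATP detected by Kinase-Glo Plus luminescence after 10 min; qHTS concentration series.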
GPR32 ag: qHTS for Agonists of Human Resolvin D1 Receptor DRV1 | Probable G-protein coupled receptor 32 (Homo sapiens), O75388 | CHO-K1 GPR32 beta-arrestin PathHunter luminescence, 90 min; zero percent set by DMSO-only wells | activation, % at 76.9 µM | hit rate 2.5% among 48,000 | AID 1346428, 2018;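 active = activation of at least 60% and not above a set upper limit, about 1 call in 100 departs from these limits; inconclusive = activation of 40% to 60%, or above that upper limit; inactive = activation under 40%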; note: 0% is about no effect
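Engineered CHO-K1 line co-expressing GPR32-ProLink and EA-beta-arrestin. Compound treatment lasted 90 min at 37 °C. Luminescence was recorded after 1 h with substrate at ambient temperature, relative to DMSO basal wells.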
HTT promoter inh: Primary qHTS for Identification of Small Molecule Inhibitors of Huntingtin Promoter Activity; HEK293 HTT promoter firefly luciferase reporter, 24 h; Potency, µM (doses to about 57.5 µM), inactives show at the top dose activity change, negative = inhibition, actives largely listed as inhibitors; hit rate 0.93% among 48,000; note: potency is the fitted concentration of half-maximal effect; nearly all actives have a fitted effect of over 50% in size
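HEK293 luciferase promoter-reporter cells (2,500/well) plated 24 h, then compounds added at up to 57.5 uM final for 24 h at 37 °C. Firefly luminescence by Dual-Glo, normalized to vehicle (0%) and zero RLU (-100%).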
PTAP-TSG101 blk: qHTS Validation Assay for Inhibitors of HIV-1 Budding by Blocking the Interaction of PTAP/TSG101: Sytravon Library Screen; Fluorescence polarization, FITC-PTAP peptide/Tsg101, 20 min; Potency, µM (titrated, usually from 115 µM), most hits filed as inhibitors; 44,000 tested, under 10 active; note: potency is the fitted concentration of half-maximal effect; 0% is about no effect
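The Tsg101 binding domain, at 10 uM final, is mixed with compound and a FITC peptide bearing the PTAP motif (50 nM final). After 20 min at r.t., polarization is measured; actives defined by CRC class, efficacy cut-off 60% inhibition.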
HTT-AS promoter: Primary qHTS for Identification of Small Molecule Activators of Huntingtin-Antisense Promoter Activity; HEK293 HTT-AS promoter firefly luciferase reporter, 24 h; response scale: percent change from vehicle, -100% = no light; Potency, µM (series often up to 57.5 µM), without a hit: top-dose activity change, positive = activation, usual class: activators; hit rate 0.24% among 48,000; note: potency is the fitted concentration of half-maximal effect; nearly all actives have a fitted effect of over 55% in size
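HEK293 cells carrying firefly luciferase reporters were seeded at 2,500 per well in Opti-MEM and cultured for 24 h. They were then treated with compounds at up to 57.5 uM final for 24 h at 37 degrees C before Dual-Glo luminescence readout.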
The depositor's hits bear a star; i = inactive; ? = inconclusive; . = no result given; [ ] = remark or other dose. Unless noted, calls come from the whole dose curve; as a rule, active = well fitted curve in the direction sought with a large enough effect; inconclusive = small, poorly fitted or top-dose-only effect, or another doubt; inactive = no such curve, though single readings can be large; an effect the other way counts as inactive or inconclusive.

SMILES	B2AR arrestin ag	GALK inhibitor	GPR32 ag	HTT promoter inh	PTAP-TSG101 blk	HTT-AS promoter
O=C(Nc1c(Cl)cccc1Cl)c1cc(-c2ccc3c(c2)OCO3)on1	i	-5%	3	.	i	.
CCCN(CCC)CC(O)Cn1cc(/C=C/C(=O)c2ccc(C)cc2)c2ccccc21 (stereo not given)	i	1%	-11	?	i	-21%
C/C(=C(/OCCOc1ccc(Cl)cc1)c1ccc(Cl)cc1Cl)n1ccnc1	.	.	-66	-17%	.	-28%
NC(=O)N[C@@H](CCC(=O)O)C(=O)O	.	.	11	13%	.	-5%
Cc1ccc2ncc(C(=O)Nc3cccc(C(F)(F)F)c3)c(=O)n2c1	i	4%	-7	-3%	i	-10%
O=C(Cc1ccc(Cl)cc1)NCCc1csc2nc(-c3ccccc3F)nn12	i	0%	121*	-9%	i	-14%
Cc1ccc(CNC(=O)CN(c2ccc(C(C)C)cc2)S(=O)(=O)c2c(C)n[nH]c2C)cc1	i	0%	83*	-20%	i	-29%
COc1ccc(OC)c(NC(=O)C2CCN(S(=O)(=O)c3ccc4c(c3)CCCC(=O)N4)CC2)c1	i	2%	72*	-12%	i	-14%
CCc1ccc(NC(=O)CN(c2cc(C)cc(C)c2)S(=O)(=O)c2c(C)[nH]c(=O)[nH]c2=O)cc1	i	0%	76*	-16%[11.5 µM]	i	-12%
CCCCN(CC)C(=O)C1CCC(CNS(=O)(=O)c2cccc3nsnc23)CC1 (stereo not given)	i	0%	68*	?	i	-8%[11.5 µM]
O=C(NCC(O)CO)c1c(I)c(C(=O)NCC(O)CO)c(I)c(N(CCO)C(=O)CO)c1I (stereo not given)	.	.	14	0%	.	-14%
CC(C)c1noc(N2CCC(COc3ccc(-c4ccc(S(C)(=O)=O)cc4)nc3)CC2)n1	.	.	.	-16%	.	-18%
Clc1cccc(-n2ncc3c(NC4CCCCC4)ncnc32)c1	i	3%	109*	-27%	i	?
CC[C@H](C=C[C@@H](C)[C@H]1CC[C@H]2[C@@H]3CC=C4C[C@@H](O)CC[C@]4(C)[C@@H]3CC[C@]12C)C(C)C	.	.	.	0%[25.2 µM]	.	-10%[25.1 µM]
CCC[C@H](NC(=O)C(C#N)=Cc1cccc(Br)n1)c1ccccc1	.	.	.	?	.	-94%
CC(C)n1cnc2c(NCCCCCCNC(=O)OC(C)(C)C)nc(NCCO)nc21	.	.	.	-26%	.	-31%
CCNC(=O)Nc1ccc(-c2nc3c(c(N4CCOC[C@H]4C)n2)CCN(C2COC2)C3)cc1	.	.	.	?	.	-24%
COc1ccccc1NC(=O)COC(=O)CC(C)(C)CC1=NS(=O)(=O)c2ccccc2N1	?	0%	?	?	i	-34%
COc1ccc(C2=NC3(CCCCCC3)N(CC(=O)Nc3cccc(Cl)c3)C2=O)cc1	i	0%	-44	32µM*	i	-64%
CC(C)C(=O)OCc1cccc(OC(=O)[C@@H]2N3C(=O)[C@@H](NC(=O)Cc4ccccc4)[C@H]3SC2(C)C)c1	.	.	-9	-1%	.	-3%
Cc1nc(-c2ccc(S(=O)(=O)Nc3cc(Cl)ccc3C)cc2)co1	i	-9%	82*	-26%	i	-21%
CC1(C)CCC(CN2CCN(c3ccc(C(=O)NS(=O)(=O)c4ccc(NCC5CCOCC5)c([N+](=O)[O-])c4)c(Oc4cnc5[nH]ccc5c4)c3)CC2)=C(c2ccc(Cl)cc2)C1	.	.	.	-4%	.	-6%
CCc1nonc1NC(=O)c1oc2ccc(C)cc2c1C	i	7%	3	60%	i	?
CN1CCc2c(n(Cc3ccc(C(=O)NO)cc3)c3ccccc23)C1	.	.	.	?	.	-13%
COc1cccc(-c2cn3ncsc3n2)c1	i	0%	2	58%	i	2.5µM*
SMILES	B2AR arrestin ag	GALK inhibitor	GPR32 ag	HTT promoter inh	PTAP-TSG101 blk	HTT-AS promoter
Cc1ccc(S(=O)(=O)Nc2ccc3nc(-c4ccc(F)cc4)oc3c2)cc1	i	-12%	66*	-3%	i	-20%
C[C@@H](N)c1ccc(C(=O)Nc2ccnc3[nH]ccc23)cc1	.	.	.	-22%	.	1%
Cc1cc(=O)n(CC(=O)N2CCN(c3ccc(F)cc3)CC2)c2c1c(C)nn2C	i	0%	71*	?	i	-43%
Cc1ccc(CNC(=O)CN(c2ccc(C)cc2)S(=O)(=O)c2c(C)nn(C)c2C)cc1	i	9%	-2	-14%	i	-17%
CCC(=O)N1CCc2cc(S(=O)(=O)CCC(=O)Nc3ccc(OC(F)(F)F)cc3)ccc21	i	8%	65*	?	i	-25%
CC1=C(C(=O)OC2CCCC2)C(c2ccccc2Cl)CC(=O)N1 (stereo not given)	i	2%	-21	?	i	-32%
CCCC(=O)N(c1ccc2oc(C)c(C(C)=O)c2c1)S(=O)(=O)c1ccc(C)cc1	i	0%	-4	-24%	i	-29%
Cc1nc2cc(-c3ccc(Cl)cc3)nn2c(C)c1CCC(=O)N1CCN(c2ccccc2)CC1	i	0%	0	1µM*	i	-75%
O=C(NCc1ccccc1)c1cc2sccc2n1Cc1ccc(Cl)cc1	i	8%	38	-7%	i	-13%
COc1cccc(C(=O)Nc2nc3nc(C)c(C)c(=O)n3[nH]2)c1	i	3%	23	-11%	i	-14%
CC(C)Cc1ccc(S(=O)(=O)N2CCC(c3ccncc3)CC2)cc1	i	-8%	10	16µM*	i	-80%
COc1ccc(CN2CCN(C(c3ccc(F)cc3)c3ccc(F)cc3)CC2)c(OC)c1OC	.	.	78*	-26%	.	-27%
O=C1NC(=O)C(=Cc2ccc3nccnc3c2)S1	.	.	.	13%[25.2 µM]	.	?
Cn1ccc2c(OCC(=O)NCc3ccccc3Cl)cccc2c1=O	i	-7%	86*	-17%	i	-15%
CC1(C)OC(=O)Nc2ccc(Br)cc21	.	.	-5	1%	.	-3%
O=C(/C=C/c1ccccc1)Nc1nc(-c2cccs2)ns1	i	2%	81*	19%	i	17%

Bioassay records from PubChem BioAssay.
